From PubChem
LmPK inhibitor = LmPK (Leishmania mexicana) enzyme inhibition; purified LmPK, Kinase-Glo ATP luminescence, 1 h; Potency, µM (doses to about 57.5 µM), actives largely listed as inhibitors; actives 0.37% (n = 290,000)
Target sequence (Q27686 whole entry, looked up): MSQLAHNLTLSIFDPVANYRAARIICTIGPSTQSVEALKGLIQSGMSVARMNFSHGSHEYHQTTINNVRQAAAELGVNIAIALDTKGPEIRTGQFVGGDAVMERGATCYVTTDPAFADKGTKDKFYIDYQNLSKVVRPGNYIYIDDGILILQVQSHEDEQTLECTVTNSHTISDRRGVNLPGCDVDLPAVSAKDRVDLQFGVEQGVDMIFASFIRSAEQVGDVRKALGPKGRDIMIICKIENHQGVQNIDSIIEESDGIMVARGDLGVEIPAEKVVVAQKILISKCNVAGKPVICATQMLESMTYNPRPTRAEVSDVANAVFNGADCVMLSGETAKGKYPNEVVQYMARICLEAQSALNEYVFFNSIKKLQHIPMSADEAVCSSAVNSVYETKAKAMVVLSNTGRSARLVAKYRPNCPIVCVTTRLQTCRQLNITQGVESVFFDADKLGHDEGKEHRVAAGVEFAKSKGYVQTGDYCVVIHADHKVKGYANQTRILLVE
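Purified LmPK (0.1 nM) converted ADP (0.1 mM) to ATP with PEP (0.5 mM) in imidazole buffer pH 7.2 with KCl and MgCl2, 1 h at room temperature. ATP was read by Kinase-Glo luminescence; data normalized to uninhibited and no-enzyme controls.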
Shiga toxin inh = Shiga toxin inhibition | inhibition, % at 38.7 µM | actives 9.2% (n = 290,000) | Vero cells, Shiga toxin protein synthesis inhibition reporter | AID 2315; in the data active = inhibition mostly above about 28%, no sharp cut-off; inactive = mostly below about 43%
Sm TGR inh = S. mansoni TGR enzyme inhibition | actives 3% (n = 360,000) | Potency, µM (top dose mostly 114 µM), actives largely listed as inhibitors | AID 485364 | purified TGR, DTNB reduction, TNB absorbance 405 nm | Q962Y6; note: nearly all actives have a fitted effect of over 60% in size
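Kinetic colorimetric format: TGR-catalysed, NADPH-driven DTNB reduction monitored via TNB absorbance. Enzyme dispensed at 20 nM; compound exposure 15 min at room temperature before reaction start.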
TbPYK inhibitor = blocks Trypanosoma brucei pyruvate kinase; TbPYK enzyme, Kinase-Glo Plus ATP luminescence, 45 min; AID 624173; actives 0.12% (n = 410,000); Potency, µM (highest dose often 76.8 µM), hits mostly inhibitors; note: nearly all actives have a fitted effect of over 50% in size
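Assay buffer: 50 mM TEA pH 7.2, 100 mM KCl, 10 mM MgCl2, 0.05% BSA, 0.01% Tween-20. Pyruvate kinase from T. brucei plus substrate met compound, then ADP (130 uM final). Luminescence was read post 45 min RT.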
Cycloheximide cs = counter-screen hit for Shiga toxin inhibitors, cycloheximide | cell reporter, cycloheximide protein synthesis inhibition counterscreen | AID 2314 | max response, % | actives 12% (n = 300,000); in the data active = max response mostly above about 13%, no sharp cut-off; inactive = mostly below about 14%; note: read at 38.3 µM for the half of the compounds with a filed dose
Giardia FBPA inh = Giardia lamblia aldolase inhibition. purified Giardia FBPA. actives 0.71% (n = 290,000). Potency, µM (doses to about 59.6 µM), most hits filed as inhibitors. A8B2U2; note: nearly all actives have a fitted effect of over 55% in size
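40 nM FBPA preincubated 10 min at RT with compound (up to 57.5 uM final), then substrate plus GAPDH/TPI/NAD/arsenate coupling and diaphorase/resazurin added. Fluorescence read after 20 min at RT, 525/598 nm.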
Of the large screens only hits and unclear results are named; the others gave an inactive call. Many of the other results were omitted from the sample, so hits are more common in it than they were. Unless noted, calls come from the whole dose curve; as a rule, active = well fitted curve in the direction sought with a large enough effect; inconclusive = small, poorly fitted or top-dose-only effect, or another doubt; inactive = no such curve, though single readings can be large; an effect the other way counts as inactive or inconclusive.

C[C@@H](O)C(N)C(=O)O (some centres not stated)	none (no result: LmPK inhibitor, Sm TGR inh, TbPYK inhibitor)
CC(C)c1nnc(NC(=O)Cc2ccccc2[N+](=O)[O-])s1	Shiga toxin inh active, Cycloheximide cs 12
CC(C)(C)c1nnc(NC(=O)c2ccc3c(c2)OCO3)s1	Shiga toxin inh 170, Cycloheximide cs 39
COc1ccc(C(=O)Nc2ccc(Cl)c(Cl)c2)c(OC)n1	Shiga toxin inh 45, Cycloheximide cs 21
O=C(Cc1ccccc1)Nc1ccc(Br)c(Cl)c1	Shiga toxin inh 25, Cycloheximide cs 21
CCOc1cc(/C=N\NC(=O)Cc2ccccc2)ccc1OCC(=O)Nc1ccc(C)c(C)c1	none
COc1ccc(/C=N/NC(=O)CN(c2ccc(OC)cc2)S(=O)(=O)c2ccccc2)cc1	none
O=c1c(=O)n(-c2ccccc2)ccn1Cc1c(F)cccc1Cl	none (no result: LmPK inhibitor, Shiga toxin inh, Cycloheximide cs, Giardia FBPA inh)
Cc1ccc(-c2nc3ccccc3n2C)o1	LmPK inhibitor 14µM, Shiga toxin inh 74, Sm TGR inh 16µM, TbPYK inhibitor inconclusive, Cycloheximide cs 57
O=C1C=CC(=O)N1N(c1ccccc1)c1ccccc1	LmPK inhibitor inconclusive, Sm TGR inh 2.5µM, TbPYK inhibitor inconclusive
CC(c1ccc(F)cc1)n1c(-c2cccs2)n[nH]c1=S (configuration not stated)	LmPK inhibitor inconclusive, TbPYK inhibitor 7.08µM (no result: Sm TGR inh)
Cc1cc(NC(=O)C(=O)c2c(C)[nH]c3ccccc23)no1	Sm TGR inh inconclusive
CCCCC(=O)N/N=C(C)/C=C/c1ccccc1F	Shiga toxin inh 63, Cycloheximide cs 29
Cc1cccc(C)c1OCc1cc(C(=O)N2CCN(c3ccccc3)CC2C)no1 (configuration not stated)	Cycloheximide cs 16 (no result: Giardia FBPA inh)
COc1cc2[nH]c(=S)nc(NCCc3ccc(C)cc3)c2cc1OC	none
CCc1nnc(NC(=O)CSc2nc3c(cc2C#N)CCCC3)s1	Shiga toxin inh 58, Cycloheximide cs 35
CC1CCN(C(=O)c2[nH]cnc2C(=O)Nc2ccon2)CC1	Sm TGR inh 40µM (no result: LmPK inhibitor, Shiga toxin inh, Cycloheximide cs, Giardia FBPA inh)
CC(=O)Oc1ccc(NC(=O)CSc2ccccc2)cc1	Cycloheximide cs 45
CC1CCN(C(=O)CSc2nnc(-c3cccs3)o2)CC1	Shiga toxin inh 63.5, Cycloheximide cs 44.8
CCc1cccc(NC(=O)CN(C)S(=O)(=O)c2ccc3c(c2)CCCN3C(C)=O)c1	none (no result: LmPK inhibitor, Shiga toxin inh, Cycloheximide cs, Giardia FBPA inh)
CCN(CC)/C(N)=N/c1nc(C)cc(C)n1	none (no result: Sm TGR inh)
O=C(O)c1ccc(N/N=C/C2=C(N3CCOCC3)C(=C\c3ccccc3)/CC2)cc1	Shiga toxin inh 74, Sm TGR inh 18µM, Cycloheximide cs 38
Cc1cccn2cc(-c3ccc(S(=O)(=O)N4CCCCC4)cc3)nc12	none
COc1ccccc1NC(=O)c1sc2nc(C)cc(C)c2c1N	none (no result: LmPK inhibitor, Shiga toxin inh, Sm TGR inh, Cycloheximide cs, Giardia FBPA inh)
CC(=O)CSc1ncnc2c1oc1ccccc12	Cycloheximide cs 12
CCNc1nc2ccccc2[nH]1	none
NC(=O)c1ccccc1NC(=O)Nc1ccc(F)c(Cl)c1	Shiga toxin inh 55.8, Cycloheximide cs 42.1 (no result: Sm TGR inh)
Cc1nc(-c2cccc(F)c2)sc1CCNC(=O)C(=O)Nc1ccc2c(c1)OCO2	none (no result: LmPK inhibitor, Shiga toxin inh, Cycloheximide cs, Giardia FBPA inh)
Cc1ccc2nc(NC(=O)C3CCN(C(=O)c4ccc(F)cc4)CC3)sc2c1	none (no result: Giardia FBPA inh)
Cc1cccc(OCc2nc(-c3ccccn3)n[nH]2)c1	Giardia FBPA inh inconclusive
O=C(CSc1ccc(F)cc1)Nc1ccc(C2SCCS2)cc1	Shiga toxin inh 85, Cycloheximide cs 35
Cc1ccc(C)c(Nc2cc(C(=O)NC3CCCCC3)c3ccccc3n2)c1	none (no result: LmPK inhibitor, Shiga toxin inh, Cycloheximide cs, Giardia FBPA inh)
COc1cccc(OCC(=O)N2CCN(C)CC2)c1	Shiga toxin inh 52.9, Cycloheximide cs 35.4
COc1ccc(C(C)=O)cc1COC(=O)CNC(=O)C1CCCCC1	none (no result: LmPK inhibitor, Shiga toxin inh, Sm TGR inh, Cycloheximide cs, Giardia FBPA inh)
COC(=O)c1ccc2nc(-c3cccc(N)c3)cn2c1	LmPK inhibitor 25µM
O=c1[nH]c(=O)n(CCC2=CCCCC2)c(O)c1C=Nc1cccc(F)c1	Sm TGR inh inconclusive
